Results from PubChem BioAssay (Tox21).
Several values for one entry are separate records, joined by “and”; a condition that tells them apart may be missing. Identical values can stand only once. Results filed as inconclusive are left out. Activity calls are given as the source filed them. Unless noted, calls come from the whole dose curve; as a rule, active = well fitted curve in the direction sought with a large enough effect in the repeat runs; inconclusive = weak or mixed curves; inactive = no such curve, though single readings can be large; an effect the other way counts as inactive or inconclusive.

What was measured:
[1] = qHTS assay to identify small molecule HDAC inhibitors - cell viability counter screen (AID 1259365); note: series mostly up to about 92 µM; nearly all actives have a fitted effect of over 50% in size
Procedure, shortened: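 Cytotoxicity was gauged in wild-type HCT-116 cells after a brief 2hr treatment with DMSO-dissolved compounds at 37C and 5% CO2, using CellTiter-Glo luminescence developed for 30min at room temperature.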

[2] = qHTS assay to identify small molecule agonists of the sonic hedgehog signaling (Shh) pathway - cell viability counter screen (AID 1259366); note: nearly all actives have a fitted effect of over 50% in size
Procedure, shortened: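 Stable Gli1-Luc NIH/3T3 clone, 2,000 cells/well. Compound exposure 24hr at 37C. Read-out: CellTiter-Fluor fluorescence.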

[3] = qHTS assay to identify small molecule antagonists of the sonic hedgehog signaling (Shh) pathway - cell viability counter screen (AID 1259367); note: nearly all actives have a fitted effect of over 55% in size; note: potency is the fitted concentration of half-maximal effect
Procedure, shortened: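 After a 4 hr settling period, 3T3 Gli1-Luc cells were treated with DMSO-dissolved chemicals and conditioned medium, kept 24 hr at 37C in 5% CO2, and assayed for viability by CellTiter-Fluor fluorescence following 1 hr reagent incubation.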

[4] = qHTS assay to identify small molecule agonists of the sonic hedgehog signaling (Shh) pathway (AID 1259368; calls by dose curve;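 note: NIH/3T3-derived 3T3Gli1-Luc cells carrying a stable Gli1-driven firefly luciferase reporter; series mostly up to about 92 µM; nearly all actives have a fitted effect of over 15% in size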)
Procedure, shortened: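 A Gli1 transcriptional response element controlled firefly luciferase in 3T3Gli1-Luc cells. Compounds and a positive control were added 4 hr after plating, and cells were incubated a further 24 hr at 37 C before luminescence detection.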

[5] = qHTS assay to identify small molecule agonists of the androgen receptor (AR) signaling pathway in the presence of an antagonist - cell viability counter screen (AID 1259379);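 note: MDA-kb2 human breast cancer cells carrying an MMTV luciferase reporter; series mostly up to about 92 µM; nearly all actives have a fitted effect of over 25% in size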
Procedure, shortened: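 Seed MDA-kb2 at 3,000 cells/well; incubate 5 hr, 37C, 0% CO2. Add nilutamide to 3.0uM final, then pin compounds at 15 concentrations. Incubate 16 hr. Add CellTiter-Fluor at 15 hr, read fluorescence after 1 hr.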

[6] = qHTS assay to identify small molecule agonists of the estrogen receptor beta (ER-beta) signaling pathway - cell viability counter screen (AID 1259380); note: nearly all actives have a fitted effect of over 30% in size
Procedure, shortened: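 CellTiter-Glo read, 30 min RT, same wells as bla assay; cells ER-beta-UAS-bla HEK293T; 16 hr compound, 37C; medium 2% charcoal-stripped FBS.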

[7] = biological target: Androgen receptor (Homo sapiens) (UniProt P10275); test: qHTS assay to identify small molecule agonists of the androgen receptor (AR) signaling pathway in the presence of an antagonist (AID 1259381; calls by dose curve; note: potency is the fitted concentration of half-maximal effect; nearly all actives have a fitted effect of over 15% in size)
Procedure, shortened: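 Test compounds at 15 concentrations were incubated for 16hr with MDA-kb2 reporter cells in presence of 3.0uM nilutamide (final). Signal: ONE-Glo luciferase luminescence.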

[8] = qHTS assay to identify small molecule antagonists of the estrogen receptor beta (ER-beta) signaling pathway - cell viability counter screen (AID 1259382); note: series mostly up to about 92 µM; nearly all actives have a fitted effect of over 55% in size
Procedure, shortened: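 In this multiplexed counter screen, cells were seeded at 2,000 per well in medium with 2% charcoal-stripped FBS and incubated 6 hr before compound and 1nM final E2 were added. Sixteen hours later, ATP-based luminescence reported viability.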

[9] = qHTS assay to identify small molecule agonists of the estrogen receptor alpha (ER-alpha) signaling pathway in the presence of an antagonist - cell viability counter screen (AID 1259386);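 note: series mostly up to about 92 µM; cells exposed to compounds for 22 h at 37 °C before the viability read; nearly all actives have a fitted effect of over 30% in size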
Procedure, shortened: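 Viability counter screen using VM7Luc4E2 (full-length ER-alpha, four ERE-luciferase). The cells were treated with compounds alongside ICI-182,780 10.0nM for 22hr, and live-cell protease fluorescence was quantified with CellTiter-Fluor.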

[10] = biological target: Progesterone receptor (Homo sapiens) (UniProt P06401); test: qHTS assay to identify small molecule agonists of the progesterone receptor (PR) signaling pathway (AID 1346784; calls by dose curve; note: nearly all actives have a fitted effect of over 30% in size; note: potency is the fitted concentration of half-maximal effect)
Procedure, shortened: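 The screen uses PR-UAS-bla HEK 293T cells in charcoal-stripped serum (2%). Compounds are applied for 16 hr at 37C after a 6 hr pre-incubation, and reporter activity is detected with a FRET beta-lactamase substrate after 2 hr at room temperature.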

[11] = qHTS assay to identify small molecule antagonists of the progesterone receptor (PR) signaling pathway - cell viability counter screen (AID 1346798); note: series mostly up to about 92 µM; nearly all actives have a fitted effect of over 50% in size
Procedure, shortened: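 Viability was determined by ATP-based luminescence (CellTiter-Glo) in PR-UAS-bla HEK293T cells cultured in 2% charcoal-stripped serum and incubated 16 hr with compounds under R5020 stimulation.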

[12] = qHTS assay to identify small molecule agonists of the progesterone receptor (PR) signaling pathway - cell viability counter screen (AID 1346799; calls by dose curve; note: nearly all actives have a fitted effect of over 45% in size)
Procedure, shortened: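 Viability was scored by ATP luminescence (CellTiter-Glo, 30 min, room temperature) in the same wells used for the reporter readout, after 16 hr compound exposure of PR-UAS-bla HEK293T cells.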

[13] = qHTS assay to identify small molecule antagonists of the TGF-beta/Smad signaling pathway - cell viability counter screen (AID 1346824); note: nearly all actives have a fitted effect of over 50% in size
Procedure, shortened: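 SBE-bla HEK 293T cells were plated overnight at 37 C, then given compounds in DMSO plus TGF-beta1 (added as 0.25 ng/mL solution) for 5 hr. After the bla read, CellTiter-Glo was added to the same wells and luminescence read after 30 min at room temperature.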

[14] = biological target: Estrogen receptor beta (Homo sapiens) (UniProt Q92731); test: qHTS assay to identify small molecule agonists of the estrogen receptor beta (ER-beta) signaling pathway (AID 1259377; active = well fitted activation curve with a large enough effect in the signal ratio in the repeat runs, not every such curve was filed as active; the % refers to the signal ratio)
Procedure, shortened: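 Measured by fluorescence intensity from a B/G FRET beta-lactamase substrate (2 h, room temperature) in ER-beta-UAS-bla HEK293T cells treated with DMSO-dissolved compounds for 16 hr at 37C and 5% CO2.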

[15] = biological target: Estrogen receptor (Homo sapiens) (UniProt P03372); test: qHTS assay to identify small molecule agonists of the estrogen receptor alpha (ER-alpha) signaling pathway in the presence of an antagonist (AID 1259383; calls by dose curve; note: top concentration of the series differs between compounds; nearly all actives have a fitted effect of over 15% in size)
Procedure, shortened: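 Stably transfected VM7Luc4E2 reporter cells, kept 5 days in charcoal-stripped serum, received ICI-182,780 at 10.0nM final before compound addition. Following 22hr incubation at 37C and 5% CO2, luciferase signal was read by luminescence.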

[16] = biological target: Estrogen receptor beta (Homo sapiens) (UniProt Q92731); test: qHTS assay to identify small molecule antagonists of the estrogen receptor beta (ER-beta) signaling pathway (AID 1259378; active = well fitted inhibition curve with a large enough effect in the signal ratio in the repeat runs, not every such curve was filed as active; the % refers to the signal ratio)
Procedure, shortened: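 ER-beta-UAS-bla HEK293T (GripTite) cells in 2% charcoal-stripped FBS medium were preincubated 6 hr at 37C, dosed with compound, then stimulated with 1 nM E2 (final) for 16 hr; beta-lactamase reporter read by B/G FRET fluorescence after 2 hr substrate loading.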

[17] = qHTS assay to identify small molecule agonists or antagonists of the thyroid stimulating hormone receptor (TSHR) signaling pathway - wild type cell line counter screen (AID 1259384; calls by dose curve)
Procedure, shortened: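 Wild-type HEK293 cells were plated 18 h at 37 C/5% CO2, pin-dosed with compound plus Ro20-1724 medium, held 30 min at room temperature, then given cAMP-d2 and anti-cAMP-cryptate; fluorescence was read after 1 h. Fifteen concentrations, triplicate.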

[18] = biological target: Thyrotropin receptor (Homo sapiens) (UniProt P16473); test: qHTS assay to identify small molecule antagonists of the thyroid stimulating hormone receptor (TSHR) signaling pathway (AID 1259385; calls by dose curve; note: nearly all actives have a fitted effect of over 20% in size)
Procedure, shortened: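 TSHR-HEK293 cells were plated and held 18 h at 37C/5% CO2, then given compound plus Ro20-1724 and stimulated with TSH at 1.5 ng/mL final. After 30 min at room temperature, cAMP was detected with cAMP-d2/anti-cAMP-cryptate (1 h) by fluorescence.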

[19] = biological target: Progesterone receptor (Homo sapiens) (UniProt P06401); test: qHTS assay to identify small molecule antagonists of the progesterone receptor (PR) signaling pathway (AID 1346795; active = well fitted inhibition curve with a large enough effect in the signal ratio in the repeat runs, not every such curve was filed as active; the % refers to the signal ratio; note: potency is the fitted concentration of half-maximal effect)
Procedure, shortened: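 After 6 hr plating at 37C in 2% stripped-serum medium, PR-UAS-bla HEK293T cells got compounds, then 1 nM R5020. Sixteen hours later, LiveBLAzer substrate was applied for 2 hr at room temperature and fluorescence was recorded.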

Measured: Potency

Estrogen receptor beta (Homo sapiens), sequence (Q92731 whole entry, looked up): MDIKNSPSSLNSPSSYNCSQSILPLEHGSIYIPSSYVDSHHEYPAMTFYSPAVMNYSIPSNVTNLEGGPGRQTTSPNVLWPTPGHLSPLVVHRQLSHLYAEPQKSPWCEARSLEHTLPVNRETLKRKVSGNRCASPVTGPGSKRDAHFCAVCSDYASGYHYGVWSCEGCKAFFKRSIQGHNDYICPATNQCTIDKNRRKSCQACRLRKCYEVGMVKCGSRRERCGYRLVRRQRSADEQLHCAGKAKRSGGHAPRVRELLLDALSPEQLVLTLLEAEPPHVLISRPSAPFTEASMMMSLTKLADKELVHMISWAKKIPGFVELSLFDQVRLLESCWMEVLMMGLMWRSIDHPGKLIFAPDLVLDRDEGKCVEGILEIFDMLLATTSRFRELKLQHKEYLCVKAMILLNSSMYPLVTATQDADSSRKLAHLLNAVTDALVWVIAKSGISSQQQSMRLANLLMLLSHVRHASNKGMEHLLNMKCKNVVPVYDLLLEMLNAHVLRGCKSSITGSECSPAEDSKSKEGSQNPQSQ
Progesterone receptor (Homo sapiens), sequence (P06401 whole entry, looked up): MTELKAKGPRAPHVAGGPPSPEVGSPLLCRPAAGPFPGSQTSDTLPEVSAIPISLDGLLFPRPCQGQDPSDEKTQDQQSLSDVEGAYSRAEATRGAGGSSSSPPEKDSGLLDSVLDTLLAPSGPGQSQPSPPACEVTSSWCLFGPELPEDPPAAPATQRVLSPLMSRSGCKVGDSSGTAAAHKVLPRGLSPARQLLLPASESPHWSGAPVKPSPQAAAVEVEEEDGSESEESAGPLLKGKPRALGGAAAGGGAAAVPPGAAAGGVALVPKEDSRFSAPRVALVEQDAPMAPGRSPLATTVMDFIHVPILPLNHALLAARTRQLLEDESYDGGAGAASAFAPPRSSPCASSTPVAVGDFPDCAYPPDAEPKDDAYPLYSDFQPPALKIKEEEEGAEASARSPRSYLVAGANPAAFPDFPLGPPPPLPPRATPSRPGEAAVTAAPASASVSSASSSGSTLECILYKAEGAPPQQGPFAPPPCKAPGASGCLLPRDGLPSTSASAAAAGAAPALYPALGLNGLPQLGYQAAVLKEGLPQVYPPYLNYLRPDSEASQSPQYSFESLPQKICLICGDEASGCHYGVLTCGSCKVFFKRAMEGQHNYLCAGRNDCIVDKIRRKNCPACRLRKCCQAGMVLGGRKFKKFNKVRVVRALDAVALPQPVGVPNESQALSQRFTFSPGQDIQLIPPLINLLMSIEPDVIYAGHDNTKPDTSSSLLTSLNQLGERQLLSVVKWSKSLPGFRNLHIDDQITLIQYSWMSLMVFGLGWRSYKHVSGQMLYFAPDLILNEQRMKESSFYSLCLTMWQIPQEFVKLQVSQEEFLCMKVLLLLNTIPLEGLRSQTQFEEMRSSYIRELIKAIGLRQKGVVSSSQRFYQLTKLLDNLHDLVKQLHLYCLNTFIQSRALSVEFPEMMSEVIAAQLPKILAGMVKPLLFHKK
Estrogen receptor (Homo sapiens), sequence (P03372 whole entry, looked up): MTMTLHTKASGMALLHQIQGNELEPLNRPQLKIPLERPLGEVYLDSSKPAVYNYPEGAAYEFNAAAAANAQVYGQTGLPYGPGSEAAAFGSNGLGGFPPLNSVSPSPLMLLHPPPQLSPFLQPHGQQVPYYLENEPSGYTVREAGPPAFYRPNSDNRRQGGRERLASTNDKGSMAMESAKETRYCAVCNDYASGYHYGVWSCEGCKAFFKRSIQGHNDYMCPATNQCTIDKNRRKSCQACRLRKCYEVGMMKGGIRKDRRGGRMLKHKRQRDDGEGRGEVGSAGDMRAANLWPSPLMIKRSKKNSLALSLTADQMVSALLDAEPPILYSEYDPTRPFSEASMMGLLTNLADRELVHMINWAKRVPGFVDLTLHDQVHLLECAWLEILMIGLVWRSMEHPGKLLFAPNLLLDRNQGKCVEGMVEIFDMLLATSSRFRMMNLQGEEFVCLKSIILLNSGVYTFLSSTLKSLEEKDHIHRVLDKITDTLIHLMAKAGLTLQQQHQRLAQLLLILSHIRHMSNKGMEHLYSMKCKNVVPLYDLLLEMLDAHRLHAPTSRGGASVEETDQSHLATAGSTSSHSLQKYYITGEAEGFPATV
Thyrotropin receptor (Homo sapiens), sequence (P16473 whole entry, looked up): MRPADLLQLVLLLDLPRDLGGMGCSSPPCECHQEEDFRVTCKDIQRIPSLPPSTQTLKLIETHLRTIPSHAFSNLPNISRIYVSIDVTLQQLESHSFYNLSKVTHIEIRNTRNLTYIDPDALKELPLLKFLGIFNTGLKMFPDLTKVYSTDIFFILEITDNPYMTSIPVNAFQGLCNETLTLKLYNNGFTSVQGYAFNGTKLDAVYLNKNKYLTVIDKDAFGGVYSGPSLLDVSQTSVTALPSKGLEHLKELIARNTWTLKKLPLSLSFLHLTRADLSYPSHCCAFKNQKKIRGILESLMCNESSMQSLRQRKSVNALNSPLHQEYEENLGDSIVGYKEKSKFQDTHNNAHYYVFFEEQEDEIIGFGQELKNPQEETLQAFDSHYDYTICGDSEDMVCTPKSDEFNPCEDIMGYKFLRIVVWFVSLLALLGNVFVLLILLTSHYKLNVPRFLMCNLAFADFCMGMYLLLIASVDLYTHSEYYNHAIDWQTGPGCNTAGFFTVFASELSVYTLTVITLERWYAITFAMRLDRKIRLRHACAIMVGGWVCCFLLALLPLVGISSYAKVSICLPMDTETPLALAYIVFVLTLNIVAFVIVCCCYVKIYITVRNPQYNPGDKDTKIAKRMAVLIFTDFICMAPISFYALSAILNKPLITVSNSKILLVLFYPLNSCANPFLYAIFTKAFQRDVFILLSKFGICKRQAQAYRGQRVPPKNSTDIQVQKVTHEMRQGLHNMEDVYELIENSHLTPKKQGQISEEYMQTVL
Androgen receptor (Homo sapiens), sequence (P10275 whole entry, looked up): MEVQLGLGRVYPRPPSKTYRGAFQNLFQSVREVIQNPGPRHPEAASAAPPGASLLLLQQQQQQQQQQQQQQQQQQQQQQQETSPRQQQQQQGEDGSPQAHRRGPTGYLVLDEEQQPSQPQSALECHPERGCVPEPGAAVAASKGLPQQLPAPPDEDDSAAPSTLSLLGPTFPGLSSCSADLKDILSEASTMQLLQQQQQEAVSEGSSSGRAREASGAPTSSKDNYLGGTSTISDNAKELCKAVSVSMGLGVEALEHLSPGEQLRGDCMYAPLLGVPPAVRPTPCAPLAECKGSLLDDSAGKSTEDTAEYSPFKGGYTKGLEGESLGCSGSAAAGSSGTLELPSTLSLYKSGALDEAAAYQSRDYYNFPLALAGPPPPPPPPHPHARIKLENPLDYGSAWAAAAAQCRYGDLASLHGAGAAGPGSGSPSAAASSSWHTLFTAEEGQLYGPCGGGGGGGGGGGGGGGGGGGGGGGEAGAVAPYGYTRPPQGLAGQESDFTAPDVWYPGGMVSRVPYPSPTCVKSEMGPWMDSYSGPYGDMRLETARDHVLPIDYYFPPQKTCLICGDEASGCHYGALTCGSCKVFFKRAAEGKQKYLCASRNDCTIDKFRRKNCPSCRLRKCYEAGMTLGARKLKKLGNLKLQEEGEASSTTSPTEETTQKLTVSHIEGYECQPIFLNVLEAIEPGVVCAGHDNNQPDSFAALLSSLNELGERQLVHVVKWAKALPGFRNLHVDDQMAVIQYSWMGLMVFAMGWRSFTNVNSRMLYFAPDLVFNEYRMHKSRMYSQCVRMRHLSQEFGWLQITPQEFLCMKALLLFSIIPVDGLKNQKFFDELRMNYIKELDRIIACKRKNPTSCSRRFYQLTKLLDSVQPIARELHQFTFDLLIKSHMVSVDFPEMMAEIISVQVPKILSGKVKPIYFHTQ

C[C@H]1C[C@@H]2[C@H]([C@@H](O)C[C@@]3(C)[C@H]2CC[C@]3(O)C(=O)CO)[C@@]2(C)C=CC(=O)C=C12
active: [7] 54.5 nM and 59.6 nM | [10] 48.6 µM
not listed: [14] | [15] | [16] | [17] | [18] | [19]
inactive: all other assays above

CCc1ccc(CCOc2ccc(CC3SC(=O)NC3=O)cc2)nc1 (stereo unspecified)
not listed: [7] | [11] | [16] | [17] | [18] | [19]
inactive: all other assays above

O=C1CCC(N2C(=O)c3ccccc3C2=O)C(=O)N1 (stereo unspecified)
not listed: [7] | [15]
inactive: all other assays above

CCCCCC/C(C=O)=C\c1ccccc1
not listed: [7] | [15]
inactive: all other assays above

O=c1[nH]c(=O)n([C@H]2C[C@H](O)[C@@H](CO)O2)cc1Br
not listed: [7] | [15]
inactive: all other assays above

CCCCCCCCCCCCc1ccccc1
not listed: [7] | [14] | [15] | [16]
inactive: all other assays above

OC[C@H]1O[C@@](CO)(O[C@H]2O[C@H](CO)[C@@H](O)[C@H](O)[C@H]2O)[C@@H](O)[C@@H]1O
not listed: [7] | [17] | [18]
inactive: all other assays above

CCCSc1ccc2nc(NC(=O)OC)[nH]c2c1
active: [3] 2.17 µM | [19] 4.86 µM
not listed: [7] | [11] | [14] | [15] | [16] | [17] | [18]
inactive: all other assays above

CCCCCCCC(=O)OC
not listed: [7] | [15]
inactive: all other assays above

C#CCN(C)Cc1ccccc1
not listed: [7] | [15]
inactive: all other assays above

CC1=CC(=O)NS(=O)(=O)O1
not listed: [7] | [15]
inactive: all other assays above
